Activity calls are given as the source filed them. The calls were made as follows: active = hit-call score of the fitted dose curve at least 0.9, where 1 is the maximum; inactive = score below 0.9.
What was measured:
Settings in all cases: mRNA level, 48 h; actives raise or lower the signal
[1] = read-out: Cytochrome P450 3A4 (Homo sapiens) (UniProt P08684); experiment: LTEA_HepaRG_CYP3A4: Life Technologies and Expression Analysis (LTEA) Assay for CYP3A4 using HepaRG (AID 2283487)
In short: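 CYP3A4 transcript measured by TaqMan qRT-PCR and normalized to three housekeeping genes after 48 h chemical exposure of human HepaRG cells. Top concentration 100 uM, half-log steps, 0.5% DMSO vehicle; gain or loss fitted against DMSO baseline.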

[2] = read-out: DNA damage-inducible transcript 3 (DDIT3), DDIT3 (gene 1649); experiment: LTEA_HepaRG_DDIT3: Life Technologies and Expression Analysis (LTEA) Assay for DNA damage-inducible transcript 3 (DDIT3) using HepaRG (AID 2283488)
In short: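 Eight-point concentration-response (100 uM highest, half-log dilutions) in HepaRG, 48 h, duplicate wells. Endpoint: qRT-PCR mRNA, normalized (ACTB, GAPDH, POLR2A), bidirectional fitting with DMSO as baseline.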

[3] = read-out: Pro-epidermal growth factor (Homo sapiens) (UniProt P01133); experiment: LTEA_HepaRG_EGF: Life Technologies and Expression Analysis (LTEA) Assay for Epidermal growth factor (EGF) using HepaRG (AID 2283489)
In short: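 EGF transcript measured by Fluidigm TaqMan qRT-PCR with three housekeeping genes for normalization, 48 h after dosing HepaRG cultures in duplicate (top 100 uM, half-log steps, 0.5% DMSO vehicle). Gain or loss relative to DMSO fitted.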

[4] = read-out: Early growth response protein 1 (EGR1) transcription factor, EGR1 (gene 1958); experiment: LTEA_HepaRG_EGR1: Life Technologies and Expression Analysis (LTEA) Assay for Early growth response protein 1 (EGR1) transcription factor using HepaRG (AID 2283490)
In short: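 EGR1 expression change in human HepaRG after 48 h chemical exposure, assessed by housekeeping-normalized qRT-PCR; concentration-response up to 100 uM, fitted in both directions against DMSO controls.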

[5] = read-out: Ezrin (EZR), EZR (gene 7430); experiment: LTEA_HepaRG_EZR: Life Technologies and Expression Analysis (LTEA) Assay for Ezrin (EZR) using HepaRG (AID 2283491)
In short: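 HepaRG, 48 h chemical exposure, 8-pt half-log series from 100 uM, 0.5% DMSO vehicle, duplicates. Read-out: EZR mRNA by TaqMan qRT-PCR (Fluidigm array), housekeeping-normalized; bidirectional curve fit vs DMSO baseline.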

[6] = read-out: Cytochrome P450 3A7 (Homo sapiens) (UniProt P24462); experiment: LTEA_HepaRG_CYP3A7: Life Technologies and Expression Analysis (LTEA) Assay for CYP3A7 using HepaRG (AID 2283492)
In short: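 CYP3A7 transcript measured by qRT-PCR (ACTB, GAPDH, POLR2A normalization) after 48 h chemical exposure of HepaRG cells in duplicate. Eight half-log concentrations, maximum 100 uM, 0.5% DMSO vehicle; bidirectional curve fitting against DMSO baseline.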

[7] = read-out: CYP3A5 (gene 1577); experiment: LTEA_HepaRG_CYP3A5: Life Technologies and Expression Analysis (LTEA) Assay for CYP3A5 using HepaRG (AID 2283493)
In short: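 Readout was CYP3A5 mRNA by qRT-PCR. HepaRG cultures were exposed for 48 h in serum-free induction medium to chemicals at up to 100 uM, and responses were fitted in both directions relative to DMSO vehicle.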

[8] = read-out: Fatty Acid-Binding Protein 1 (FABP1), FABP1 (gene 2168); experiment: LTEA_HepaRG_FABP1: Life Technologies and Expression Analysis (LTEA) Assay for Fatty Acid-Binding Protein 1 (FABP1) using HepaRG (AID 2283494)
In short: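 Values reflect bidirectional concentration-response fitting of FABP1 mRNA change against 0.5% DMSO controls. Human HepaRG cultures received eight half-log doses (top 100 uM) for 48 h; expression quantified by TaqMan qRT-PCR with housekeeping-gene normalization.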

[9] = read-out: Cytochrome P450 4A22 (Homo sapiens) (UniProt Q5TCH4); experiment: LTEA_HepaRG_CYP4A22: Life Technologies and Expression Analysis (LTEA) Assay for Cytochrome P450 4A22 (CYP4A22) using HepaRG (AID 2283495)
In short: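 Gene expression measured by qRT-PCR against three housekeeping genes (ACTB, GAPDH, POLR2A), with gain or loss fitted relative to 0.5% DMSO vehicle. HepaRG cultures received 48 h chemical treatment, top concentration 100 uM, half-log steps, duplicate wells.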

[10] = read-out: Cytochrome P450 7A1 (Homo sapiens) (UniProt P22680); experiment: LTEA_HepaRG_CYP7A1: Life Technologies and Expression Analysis (LTEA) Assay for Cytochrome P450 7A1 (CYP7A1) using HepaRG (AID 2283496)
In short: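 Using 0.5% DMSO as vehicle and baseline, chemicals were tested in duplicate over an 8-point range from 100 uM on HepaRG cells for 48 h; qRT-PCR signals were normalised to ACTB, GAPDH and POLR2A.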

[11] = read-out: Glutathione S-Transferase (GSTA2), GSTA2 (gene 2939); experiment: LTEA_HepaRG_GSTA2: Life Technologies and Expression Analysis (LTEA) Assay for Glutathione S-Transferase (GSTA2) using HepaRG (AID 2283497)
In short: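 Oxidative-stress marker GSTA2 is quantified by TaqMan qRT-PCR in HepaRG cultures treated 48 h across an eight-point range to 100 uM. Expression is normalized to endogenous controls and compared with 0.5% DMSO vehicle.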

[12] = read-out: Glutamate-cysteine ligase catalytic (GCLC), GCLC (gene 2729); experiment: LTEA_HepaRG_GCLC: Life Technologies and Expression Analysis (LTEA) Assay for Glutamate-cysteine ligase catalytic (GCLC) using HepaRG (AID 2283498)
In short: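 Oxidative-stress marker GCLC is measured as mRNA change in human HepaRG liver cells after 48 h chemical treatment in 0.5% DMSO, eight concentrations from 100 uM. Activity is fitted bidirectionally against vehicle.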

[13] = read-out: growth arrest and DNA damage 45 (GADD45G), GADD45G (gene 10912); experiment: LTEA_HepaRG_GADD45G: Life Technologies and Expression Analysis (LTEA) Assay for growth arrest and DNA damage 45 (GADD45G) using HepaRG (AID 2283499)
In short: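 GADD45G transcript level by qRT-PCR (housekeeping-normalized: ACTB, GAPDH, POLR2A) after 48 h chemical treatment of a single HepaRG lot in serum-free induction medium; eight-point half-log series up to 100 uM in 0.5% DMSO, duplicates, up- or down-regulation scored.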

[14] = read-out: Glutamate-cysteine ligase regulatory (GCLM), GCLM (gene 2730); experiment: LTEA_HepaRG_GCLM: Life Technologies and Expression Analysis (LTEA) Assay for Glutamate-cysteine ligase regulatory (GCLM) using HepaRG (AID 2283500)
In short: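 In this multiplexed HepaRG gene-expression assay, GCLM mRNA change after 48 h treatment (8 concentrations, max 100 uM) was scored against DMSO by bidirectional curve fitting.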

[15] = read-out: Glutathione S-transferase M3 (GSTM3), GSTM3 (gene 2947); experiment: LTEA_HepaRG_GSTM3: Life Technologies and Expression Analysis (LTEA) Assay for Glutathione S-transferase M3 (GSTM3) using HepaRG (AID 2283501)
In short: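 GSTM3 transcript levels came from Fluidigm TaqMan qRT-PCR normalized to three housekeeping genes, fitted in both directions against DMSO. HepaRG cultures received chemicals for 48 h in serum-free induction medium (0.5% DMSO), 8 half-log concentrations up to 100 uM, duplicate.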

[16] = read-out: Hypoxia-inducible factor 1-alpha (Homo sapiens) (UniProt Q16665); experiment: LTEA_HepaRG_HIF1A: Life Technologies and Expression Analysis (LTEA) Assay for Hypoxia-inducible factor 1 (HIF1A) Trancription factor using HepaRG (AID 2283503);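 also: HIF1A transcript by TaqMan qRT-PCR normalized to ACTB GAPDH and POLR2A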
In short: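 Gain- or loss-of-signal HIF1A mRNA changes are fitted against a DMSO baseline. HepaRG cultures receive eight concentrations, highest 100 uM, for 48 h in serum-free induction medium with 0.5% DMSO.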

[17] = read-out: 3-Hydroxy-3-Methylglutaryl-CoA Synthase 2 (HMGCS2), HMGCS2 (gene 3158); experiment: LTEA_HepaRG_HMGCS2: Life Technologies and Expression Analysis (LTEA) Assay for 3-Hydroxy-3-Methylglutaryl-CoA Synthase 2 (HMGCS2) using HepaRG (AID 2283504)
In short: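 Readout is HMGCS2 transcript by qRT-PCR, housekeeping-normalised (ACTB/GAPDH/POLR2A) and fitted bidirectionally against 0.5% DMSO. Differentiated HepaRG cells received chemicals 48 h, duplicate wells, eight half-log concentrations topping at 100 uM.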

[18] = read-out: HGF (gene 3082); experiment: LTEA_HepaRG_HGF: Life Technologies and Expression Analysis (LTEA) Assay for Hepatocyte Growth Facto (HGF) using HepaRG (AID 2283505)
In short: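 HGF transcript was quantified by TaqMan qRT-PCR against three housekeeping genes after 48 h treatment of HepaRG cells. Exposure ran in duplicate over eight half-log steps topping at 100 uM in 0.5% DMSO vehicle.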

[19] = read-out: Insulin Like Growth Factor 1 (IGF1), IGF1 (gene 3479); experiment: LTEA_HepaRG_IGF1: Life Technologies and Expression Analysis (LTEA) Assay for Insulin Like Growth Factor 1 (IGF1) using HepaRG (AID 2283506)
In short: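 Endpoint: IGF1 mRNA change by qRT-PCR, housekeeping-normalized, fitted bidirectionally relative to 0.5% DMSO vehicle. Human HepaRG cells were treated 48 h in serum-free induction medium, eight half-log concentrations topping at 100 uM.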

[20] = read-out: Heat shock 70 kDa protein 1 (HSPA1A), gene 3303; experiment: LTEA_HepaRG_HSPA1A: Life Technologies and Expression Analysis (LTEA) Assay for Heat shock 70 kDa protein 1 (HSPA1A) using HepaRG (AID 2283502)
In short: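 An oxidative-stress marker readout: HepaRG cells treated 48 h in duplicate with an eight-point series (highest 100 uM) had HSPA1A mRNA quantified by TaqMan qRT-PCR. Activity was fitted in both directions using 0.5% DMSO as baseline.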

Measured: AC50

Cytochrome P450 3A7 (Homo sapiens), sequence (P24462 whole entry, looked up): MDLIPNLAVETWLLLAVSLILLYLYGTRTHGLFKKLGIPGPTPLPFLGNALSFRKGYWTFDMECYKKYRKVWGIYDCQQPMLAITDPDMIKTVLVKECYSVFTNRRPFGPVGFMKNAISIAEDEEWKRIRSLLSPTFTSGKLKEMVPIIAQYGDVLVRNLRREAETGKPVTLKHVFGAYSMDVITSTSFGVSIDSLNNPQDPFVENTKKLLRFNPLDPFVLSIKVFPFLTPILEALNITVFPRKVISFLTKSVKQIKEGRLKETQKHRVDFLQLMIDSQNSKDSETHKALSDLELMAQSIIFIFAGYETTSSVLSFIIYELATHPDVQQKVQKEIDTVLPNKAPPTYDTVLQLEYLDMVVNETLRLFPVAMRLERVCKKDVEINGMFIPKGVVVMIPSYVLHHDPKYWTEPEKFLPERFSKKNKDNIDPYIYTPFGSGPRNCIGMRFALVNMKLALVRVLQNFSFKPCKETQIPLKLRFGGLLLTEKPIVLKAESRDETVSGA
Cytochrome P450 3A4 (Homo sapiens), sequence (P08684 whole entry, looked up): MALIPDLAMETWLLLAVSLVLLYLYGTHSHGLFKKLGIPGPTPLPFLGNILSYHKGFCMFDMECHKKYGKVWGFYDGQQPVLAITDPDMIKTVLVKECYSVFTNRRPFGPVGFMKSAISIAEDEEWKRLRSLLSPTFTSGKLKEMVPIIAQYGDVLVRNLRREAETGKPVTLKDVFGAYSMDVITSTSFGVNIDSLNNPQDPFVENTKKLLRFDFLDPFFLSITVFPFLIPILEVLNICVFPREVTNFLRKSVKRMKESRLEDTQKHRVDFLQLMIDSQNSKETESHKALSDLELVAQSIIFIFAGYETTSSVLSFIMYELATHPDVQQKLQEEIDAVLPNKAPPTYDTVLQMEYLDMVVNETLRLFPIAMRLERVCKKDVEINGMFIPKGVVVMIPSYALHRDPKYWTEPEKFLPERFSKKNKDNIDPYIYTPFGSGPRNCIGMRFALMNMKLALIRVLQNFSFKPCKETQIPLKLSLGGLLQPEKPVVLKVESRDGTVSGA
Hypoxia-inducible factor 1-alpha (Homo sapiens), sequence (Q16665 whole entry, looked up): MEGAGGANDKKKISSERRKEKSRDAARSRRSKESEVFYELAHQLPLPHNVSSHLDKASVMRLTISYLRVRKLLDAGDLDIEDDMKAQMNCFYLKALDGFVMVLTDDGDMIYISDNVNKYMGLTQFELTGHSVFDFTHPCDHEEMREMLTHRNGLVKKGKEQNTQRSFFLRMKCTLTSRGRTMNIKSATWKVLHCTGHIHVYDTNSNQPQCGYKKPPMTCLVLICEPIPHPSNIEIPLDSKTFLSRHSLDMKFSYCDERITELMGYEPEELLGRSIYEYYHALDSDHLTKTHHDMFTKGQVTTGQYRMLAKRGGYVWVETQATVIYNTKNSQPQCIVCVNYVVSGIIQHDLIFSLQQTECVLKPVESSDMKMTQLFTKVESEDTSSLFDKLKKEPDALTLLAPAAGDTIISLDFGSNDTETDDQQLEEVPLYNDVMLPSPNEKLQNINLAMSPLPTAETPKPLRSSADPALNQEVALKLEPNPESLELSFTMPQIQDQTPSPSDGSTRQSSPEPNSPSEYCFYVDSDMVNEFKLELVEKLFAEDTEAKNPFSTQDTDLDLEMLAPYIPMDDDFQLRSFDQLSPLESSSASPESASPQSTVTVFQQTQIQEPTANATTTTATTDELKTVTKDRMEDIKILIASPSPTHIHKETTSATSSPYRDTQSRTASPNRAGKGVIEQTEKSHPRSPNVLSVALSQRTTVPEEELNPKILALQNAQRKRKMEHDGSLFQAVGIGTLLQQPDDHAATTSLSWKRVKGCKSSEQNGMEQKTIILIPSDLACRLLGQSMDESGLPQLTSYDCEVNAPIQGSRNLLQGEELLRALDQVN

O=S(=O)(O)C(F)(F)C(F)(F)C(F)(F)C(F)(F)C(F)(F)C(F)(F)F
active: [1] 34.9 µM | [6] 20.9 µM | [8] 9.02 µM | [9] 25.1 µM | [13] 3.41 µM | [16] 4.59 µM | [17] 30.1 µM
inactive: [2] | [3] | [4] | [5] | [7] | [10] | [11] | [12] | [14] | [15] | [18] | [19]

C[C@]12CCC(=O)C=C1CC[C@@H]1[C@@H]2CC[C@]2(C)C(=O)CC[C@@H]12
inactive: [2] | [3] | [4] | [5] | [6] | [11] | [12] | [14] | [15] | [20] | [17] | [18]
active: [1] 30.8 µM | [7] 50 µM | [8] 12.5 µM | [9] 72.7 µM | [10] 4.69 µM | [19] 50 µM

Cc1ccc(O)c(C)c1
inactive: [1] | [2] | [3] | [4] | [5] | [6] | [7] | [8] | [10] | [11] | [12] | [13] | [14] | [15] | [20] | [16] | [17] | [18]

Source: PubChem BioAssay (EPA / NIEHS)
